From PubChem BioAssay AID1745847 (National Center for Advancing Translational Sciences (NCATS), 2022) come the findings set out here.

SMILES strings stand for the structures. The whole screen tested about 2,100 compounds, of which about 670 (32%) were called active. Another 50% or so got no clear call; they are omitted. Some of the results follow. Values without a mark were called inactive. The call rests on the fitted dose curve; in most records, active means well fitted inhibition curve with a large enough effect; inconclusive means small, poorly fitted or top-dose-only effect; inactive means no such curve, though single readings can be large or run the other way.
On the % scale 0 is the no-effect control and ±100 the full control effect; potency means the concentration at half of the fitted maximal effect.

This test can be described thus: CMV-Luciferase Counterscreen for Inhibitors of ATXN expression. Further: nearly all actives have a fitted effect of over 55% in size. To be noted: HEK-293 CMV-luciferase reporter, luminescence, 24 h; series mostly up to 57.5 µM; activity change, negative = inhibition: at the top concentration.
Turning to `CCc1nc2ccccc2c(C(=O)OCC(=O)Nc2cccc(S(=O)(=O)NC3=NCCCCC3)c2)c1C`, the Potency was 14.1 µM (active).

Take `Cc1ccc(C(=O)CN2C(=O)c3ccccc3S2(=O)=O)cc1`: the Potency was 0.398 µM (active).

Regarding `Cc1ccc(C(=O)N/N=C/c2nc3ccccc3n2C)cc1`, the “activity change, negative = inhibition” value was -21.7%.

Consider `CN1CCN(c2cc(-c3cc(O)c4ncccc4c3)ccn2)CC1`, for which the Potency is 14.1 µM (active).

As for `NC(=Nc1nc(-c2ccccn2)cc2ccccc12)c1ccccn1`, the Potency was 0.0398 µM (active).

In the case of `CC(C)(O)C#Cc1ccc([C@@H]2C[C@H]3CN(c4ccccc4)C(=O)[C@]34CCCN24)s1`, the “activity change, negative = inhibition” value was 51.4%.

For the compound `CC1CCN(Cc2c(C(=O)N/N=C/c3cc(Br)ccc3O)nnn2-c2nonc2N)CC1`, the Potency is 0.447 µM (active).

On to `O=C(N/N=C/c1ccc(O)cc1O)/C(=C/c1ccccc1)CCO`, for which the Potency was 1.78 µM (active).

Consider `COc1ccc2c(c1)CC(N1CCN(C)CC1)c1cc(OC)ccc1S2` (stereo not given), for which the Potency was 28.2 µM (active).

Turning to `CC1CCN(Cc2c(C(=O)N/N=C/c3cc(Cl)ccc3O)nnn2-c2nonc2N)CC1`, the Potency was 0.562 µM (active).

With `COc1ccc(Cc2[nH]n3c(=O)cc(C(C)C)nc3c2-c2ccccc2)cc1`, the Potency is 8.91 µM (active).

On to `COc1ccc2oc(/C=C/N(C)C)c(C(=O)c3ccc(Cl)cc3)c2c1`, for which the Potency is 12.6 µM (active).

With `Cc1nc(SCC(=O)Nc2ccc(S(=O)(=O)N3CCOCC3)cc2)c2c(C)c(C)sc2n1`, the Potency was 2.82 µM (active).

Take `Cc1ccc(S(=O)(=O)N2CCc3ccccc3CC2)cc1`: the Potency was 0.794 µM (active).

For `Cc1cc(Nc2cccc([N+](=O)[O-])c2)n2c(nc3ccccc32)c1C#N`, the Potency was 1.26 µM (active).

As for `COc1ccc(S(=O)(=O)N(C)C)cc1NC(=O)C1CCN(c2ncnc3sc(C)c(C)c23)CC1`, the Potency is 10 µM (active).

On to `OCCN1CCN(C(=S)c2ccc(-c3ccccc3)cc2)CC1`, for which the Potency was 2.51 µM (active).

For the compound `O=C(CSc1n[nH]c(-c2ccccn2)n1)Nc1ccc(F)cc1`, the Potency is 8.91 µM (active).

With `CCn1c2ccccc2c2cc(NC(=O)COC(=O)C3CCC(=O)N3)ccc21` (stereo not given), the “activity change, negative = inhibition” value was 18.1%.

`NC(=O)c1c(NC(=O)c2ccc(S(=O)(=O)N3CCOCC3)cc2)sc2c1CCCCC2`: the activity change, negative = inhibition was -13.6% [at 11.4 µM].

With `CCN1CCN(C(=S)c2ccc(-c3ccccc3)cc2)CC1`, the Potency is 2 µM (active).

On to `O=C(CN1C(=O)c2ccccc2S1(=O)=O)N1CCc2ccccc21`, for which the Potency is 0.224 µM (active).

On to `Cc1ccccc1OCC(=O)N/N=C/c1cccc2cccnc12`, for which the Potency is 15.8 µM (active).

Consider `COc1cccc(OC)c1C(=O)OCC(=O)NC(=O)NCc1ccccc1`, for which the activity change, negative = inhibition is -4.44% [at 11.4 µM].

In the case of `CCn1c2ccccc2c2cc(/C=N/NC(=O)c3ccncc3)ccc21`, the Potency is 2.82 µM (active).

With `Nc1nc(NCCCN2CCOCC2)nc(Nc2ccccc2F)c1[N+](=O)[O-]`, the “activity change, negative = inhibition” value was -23.9%.

In the case of `CCn1cc(C(=O)NCc2cccc(F)c2)c(=O)c2cc(F)c(N3CCN(C(=O)c4ccco4)CC3)cc21`, the Potency was 15.8 µM (active).

Take `COc1cc(C#Cc2c(-c3cncn3C)n(C)c3ccc(-c4cnc(N5CCOCC5)nc4)cc23)cc(OC)c1`: the activity change, negative = inhibition was -19.7% [at 11.4 µM].

For the compound `CN(C)c1ccc(C(=O)N/N=C/c2cc(Br)cc(Br)c2O)cc1`, the Potency was 3.16 µM (active).

As to `O=C(NCCc1cn2ccccc2n1)c1cc(COc2ccc3ncccc3c2)on1`, the Potency is 14.1 µM (active).

For the compound `O=C(NCCc1csc(-c2cccnc2)n1)c1cccc(Cl)c1`, the “activity change, negative = inhibition” value was -26.6%.

Consider `CCN1CCN(CCCNC(=O)c2ccc(/C=C3/Sc4ccccc4N(Cc4ccccc4F)C3=O)cc2)CC1`, for which the “activity change, negative = inhibition” value is 12.2%.

Take `CC(=O)NC(c1ccco1)c1ccc2cccnc2c1O` (stereo not given): the Potency is 1.58 µM (active).

Regarding `NCCCCCc1nnc(SCc2ccccc2Cl)o1`, the activity change, negative = inhibition is -36.5% [at 11.4 µM].

As to `CCCc1nc(NC2CCCCC2)c(C#N)c2c1COC(C)(C)C2`, the activity change, negative = inhibition was -15.4% [at 11.4 µM].

In the case of `CN(C)CCNC(=O)c1cccc(-c2cnc3c(NC=O)cc(/C=C/c4ccccc4)cn23)c1`, the “activity change, negative = inhibition” value was 45.6%.

With `CC(C)c1ccc2c(c1)C(N1CCNCC1)Cc1ccc(F)cc1S2` (stereo not given), the Potency was 35.5 µM (active).

As for `CC(C)N(C(=O)N1CCN(c2ccnc3cc(Cl)ccc23)CC1)C(C)C`, the Potency is 12.6 µM (active).

For the compound `COc1ccc2nc(C)cc(SCC(=O)N/N=C/c3ccc(O)cc3O)c2c1`, the Potency is 11.2 µM (active).

For the compound `Cc1ccc(C)c(S(=O)(=O)N2CCN(Cc3ccc(O)c4ncccc34)CC2)c1`, the Potency is 2.82 µM (active).

`Nc1ccc(Oc2ccccc2-c2ccccc2)cc1`: the Potency was 2 µM (active).

For the compound `C[C@@H]1CN([C@H](C)CO)S(=O)(=O)c2ccc(-c3ccc(C#N)cc3)cc2O[C@H]1CN(C)C(=O)Nc1cc(F)ccc1F`, the Potency was 12.6 µM (active).

Regarding `CC(=O)c1ccc(NC(=O)COC(=O)c2c3c(nc4ccccc24)/C(=C\c2cccs2)CCC3)cc1`, the Potency is 17.8 µM (active).

With `Nc1nonc1-n1nnc(C(=O)N/N=C/c2ccccc2O)c1CN1CCCC1`, the Potency was 10 µM (active).

Turning to `O=C(Nc1cccnc1)C1Cc2c(-c3ccc4c(c3)OCO4)ccnc2O1` (stereo not given), the activity change, negative = inhibition is -23.6% [at 11.4 µM].

For `COc1cccc(CN(C)C(=O)c2ccc(OCC(=O)Nc3cccc(C(F)(F)F)c3)c(OC)c2)c1`, the Potency was 7.08 µM (active).

Take `CN(C)CCCN(C(=O)c1ccc(S(=O)(=O)N(C)Cc2ccccc2)cc1)c1nc2c(F)cccc2s1`: the “activity change, negative = inhibition” value is -26.4%.

Turning to `COc1cccc(/C=N/NC(=O)CSc2ccccc2C)c1O`, the Potency is 7.08 µM (active).

`CCCCn1c(SCC(=O)Nc2cc(NC(=O)c3ccco3)ccc2C)nc2ccccc2c1=O`: the “activity change, negative = inhibition” value was -9.45%.

As to `Cc1cccc2sc(N(CCCN(C)C)C(=O)c3ccco3)nc12`, the “activity change, negative = inhibition” value is 6.04%.

Consider `COc1ccc(C(=O)c2sc(Nc3ccccc3)nc2N)cc1OC`, for which the “activity change, negative = inhibition” value is 129%.

Consider `CC(C)[C@@H]1CC[C@@H](C)C[C@H]1OC(=O)C[n+]1cc(-c2ccc(Cl)cc2)n2c1CCCCC2`, for which the Potency was 14.1 µM (active).

On to `COc1ccc([C@@]2(C(C)C)ON(c3ccccc3C(F)(F)F)C2=O)cc1`, for which the activity change, negative = inhibition was -27.1% [at 11.4 µM].

With `Cc1ccc(/C=C2\SC(=S)N(CCCC(=O)Nc3ccc(O)cc3)C2=O)cc1`, the Potency is 3.16 µM (active).

As for `COc1ccc(-c2nn(-c3ccccc3)cc2C(=O)NC(=S)NNC(=O)c2ccncc2)cc1`, the Potency was 8.91 µM (active).

Regarding `CCN(CC)CCC(=O)Nc1cccc2c1C(=O)c1ccccc1C2=O`, the activity change, negative = inhibition was -4.68% [at 11.4 µM].

As for `CCCC(=O)Nc1ccc2nc(SCC(=O)N3CCCC3)sc2c1`, the “activity change, negative = inhibition” value is -8.01%.

On to `O=C(CP(=O)(c1ccccc1)c1ccccc1)N/N=C/c1cc(Br)cc(Br)c1O`, for which the Potency is 1.78 µM (active).

For the compound `O=C(N/N=C/c1c(O)ccc2ccccc12)c1cccc(C(F)(F)F)c1`, the Potency is 2.82 µM (active).

Regarding `O=C(NC(=S)NCc1nc2ccccc2[nH]1)c1ccc(F)cc1`, the activity change, negative = inhibition was 290% [at 11.4 µM].

As for `Cc1cccc(/C=N/NC(=O)c2cccc(Cl)c2)n1`, the activity change, negative = inhibition is -14.3% [at 11.4 µM].

Take `Cc1ccc(C(C)C)c(OCc2ccc(C(=O)N/N=C/c3ccc(O)cc3O)cc2)c1`: the Potency is 2.51 µM (active).

Take `Oc1ccc(CN2CCC(Cc3ccccc3)CC2)c2cccnc12`: the activity change, negative = inhibition is -19.8% [at 11.4 µM].

With `O=C(CSc1n[nH]c(-c2ccccn2)n1)Nc1ccc(Cl)cc1`, the Potency was 0.794 µM (active).

Consider `O=C(NNC(=O)C12CC3CC(CC(C3)C1)C2)c1ccccn1`, for which the Potency was 8.91 µM (active).

With `Cc1cc(O)c(C(C)C)cc1N=Cc1ccccc1[N+](=O)[O-]`, the “activity change, negative = inhibition” value is -23.9%.

Take `C/C(=N\Nc1cc(N2CCOCC2)nc(C)n1)c1cccc([N+](=O)[O-])c1`: the activity change, negative = inhibition was -9.23% [at 11.4 µM].

For `Oc1c(C(c2ccccn2)N2CCCCC2)cc(Cl)c2cccnc12` (stereo not given), the “activity change, negative = inhibition” value is -10.9%.

For the compound `Cc1ccc(-c2nc3cc(Br)cnc3nc2-c2ccc(C)cc2)cc1`, the activity change, negative = inhibition was -25.9% [at 11.4 µM].

With `C=CCOC(=O)C1=C[C@@H](c2ccc3c(c2)OCO3)C[C@@H](OCCCCO)O1`, the “activity change, negative = inhibition” value is 5.8%.

Consider `COc1ccc(CC(N)c2csc(NC(=O)c3ccccc3OC)n2)cc1` (stereo not given), for which the “activity change, negative = inhibition” value is -21.7%.

Turning to `C/C(=N\NC(=O)Cc1ccc(Cl)cc1)c1ccccc1O`, the Potency was 11.2 µM (active).

With `COc1ccc(Cc2nnc(N/N=C/c3ccc(O)cc3)[nH]c2=O)cc1OC`, the Potency was 0.891 µM (active).

`O=C(CC1NCCc2ccccc21)Nc1ccc(Cl)cc1` (stereo not given): the activity change, negative = inhibition is 5.88% [at 11.4 µM].

Consider `NS(=O)(=O)c1ccc(CCNC(=O)c2cc(-c3ccccn3)nc3ccc(Br)cc23)cc1`, for which the “activity change, negative = inhibition” value is -21.8%.

Regarding `CCOC(=O)c1sc2nc(CSc3ccccc3)nc(NCCN(C)C)c2c1C`, the “activity change, negative = inhibition” value was -27.1%.

Turning to `COc1cc(/C=C/c2ccc3cccc(O)c3n2)cc(OC)c1OC`, the “activity change, negative = inhibition” value is 16.4%.

For `O=C(Nc1ccc(Cl)cc1)Nc1ccc(N2CCCC2)c(S(=O)(=O)Nc2ccccc2Cl)c1`, the Potency was 3.98 µM (active).

For the compound `COc1cc(/C=N/Nc2snc(SC)c2C#N)cc(OC)c1OC`, the “activity change, negative = inhibition” value is 1.9%.

`O=C(C1CCCCC1)N1CCN(c2ccnc3cc(Cl)ccc23)CC1`: the Potency is 5.01 µM (active).

In the case of `CCN(Cc1ccccc1)S(=O)(=O)c1ccc(C(=O)Nc2nnc(C3CC3)o2)cc1`, the Potency is 2.24 µM (active).

Turning to `Cc1ccccc1C(=O)N1CCN(c2ccc(NC(=O)c3ccco3)cc2Cl)CC1`, the Potency is 12.6 µM (active).

As to `Cc1cc(C)c(C(=O)N2CCCC(N3CCN(c4cccc(C(F)(F)F)c4)CC3)C2)o1` (stereo not given), the Potency was 3.55 µM (active).

With `COC(=O)[C@H]1C[C@H](OC(=O)NC2CC2)[C@@]2(O)CN(S(=O)(=O)c3ccc(C)cc3)CC2[C@H]1C(=O)OC` (stereo not given in full), the activity change, negative = inhibition was 4.52% [at 11.4 µM].

With `O=C1C=C(NCCc2cc(Br)c(O)c(Br)c2)C(=O)c2ncccc21`, the Potency was 8.91 µM (active).

For the compound `COc1ccc(C(=O)NC(=S)NNC(=O)c2c(-c3ccccc3)noc2C)cc1OC`, the Potency is 10 µM (active).

On to `COC(=O)C(Cc1ccc(O)cc1)NC(=O)C(C)Oc1ccccc1` (stereo not given), for which the “activity change, negative = inhibition” value was -13.3%.

For `CN1CCC(N(C)C(=O)c2ccc(Cl)c(S(=O)(=O)N3CCc4ccccc43)c2)CC1`, the “activity change, negative = inhibition” value is -24.7%.

For `CCOC(=O)C1CCN(C(=O)c2c(C)oc3c2C(=O)c2ccccc2C3=O)CC1`, the Potency was 12.6 µM (active).

With `Cc1cccc2sc(NNC(=O)c3ccc(S(=O)(=O)N4CCCC(C)C4)cc3)nc12` (stereo not given), the Potency is 4.47 µM (active).
